A number with no mark means an inactive call. Active and inactive are the calls of the source. The call rests on the fitted dose curve.
Assay: qHTS assay to identify small molecule agonists of the sonic hedgehog signaling (Shh) pathway (AID 1259368);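 further: NIH/3T3-derived 3T3Gli1-Luc cells carrying a stable Gli1-driven firefly luciferase reporter; nearly all actives have a fitted effect of over 15% in size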
Conditions: NIH/3T3 Gli1-Luc reporter, luciferase, 24 h, active compounds read high; series mostly up to 92.4 µM
Source text: National Center for Advancing Translational Sciences [NCATS]
NIH Chemical Genomics Center [NCGC]
U.S. Environmental Protection Agency [EPA]
National Institutes of Environmental Health Sciences [NIEHS]
National Toxicology Program [NTP]
The sonic hedgehog (Shh) pathway is essential for normal embryonic development. Dysregulation of the Shh pathway can cause severe developmental defects in organs. Therefore chemicals that interfere with the pathway are potential developmental toxicants. A cell line designated 3T3Gli1-Luc (DMB/OARSA/CFSAN/FDA, Laurel, MD), a NIH/3T3 derived clone containing stably integrated Gli1-Luc reporter is used to detect chemical interference of the Shh pathway, by changes in the expression of the firefly Luc gene under the control of the Gli1 transcriptional response element. This cell line was used to screen Tox21 libraries for identifying and prioritizing the potential developmental toxicants that interfere Shh pathway.
3T3 Gli1-Luc cells were dispensed at 2,000 per well in 5uL of culture medium into white solid bottom 1536-well plates (Greiner Bio-One, Monroe, NC) using a Multidrop Combi (Thermo Scientific, Waltham, MA) dispenser. The assay plates were incubated at 37 C and 5% CO2 for 4hr, and then 23nL of compounds dissolved in DMSO and positive control were transferred using a Pintool station (Wako, San Diego, CA). The assay plates were incubated at 37C and 5% CO2 for 24hr. For luciferase read, 4uL of Amplite Luciferase reporter gene assay reagent (AAT Bioquest, Inc. Sunnyvale, CA) was added to each well of the assay plates using Flying Reagent Dispenser (FRD, Aurora Discovery, San Diego, CA) and incubated at room temperature for 30min. The luminescence signal was measured using a ViewLux plate reader (Perkin Elmer, Shelton, CT).
For CN(C1CCCCC1)S(=O)(=O)c1ccccc1N, the outcome was “inactive”. In the case of O=c1[nH]c(=O)c2ccccc2o1, the outcome is reported as “inactive”. In the case of C[C@H](CCC(=O)NCC(=O)O)[C@H]1CC[C@H]2[C@@H]3[C@H](O)C[C@@H]4C[C@H](O)CC[C@]4(C)[C@H]3C[C@H](O)[C@]12C, the outcome is reported as “inactive”. In the case of CCCCCC1Nc2cc(C(F)(F)F)c(S(N)(=O)=O)cc2S(=O)(=O)N1 (stereo not given), the outcome is reported as “inactive”. In the case of CCCO, the outcome is reported as “inactive”. In the case of Cn1c(=O)c2c(ncn2CC2OCCO2)n(C)c1=O, the outcome is reported as “inactive”. For CCCCC(CC)C(=O)OC(C)C (stereo not given), the outcome was “inactive”. For COc1cc([N+](=O)[O-])ccc1N, the outcome was “inactive”. In the case of CCN(CCC#N)c1ccccc1, the outcome is reported as “inactive”. For C1CCN2C[C@@H]3C[C@@H](CN4CCCC[C@@H]34)[C@H]2C1, the outcome was “inactive”. For O=S(=O)(O)SSS(=O)(=O)O, the outcome was “inactive”. With Cc1oc(=O)oc1CN1CCN(c2cc3c(cc2F)c(=O)c(C(=O)O)c2n3C(C)S2)CC1 (stereo not given) the outcome was “inactive”. With Nc1ccc(S(=O)(=O)NC(=O)c2ccccc2)cc1 the outcome was “inactive”. In the case of O=C1OC(=O)c2cc(Oc3ccc4c(c3)C(=O)OC4=O)ccc21, the outcome is reported as “inactive”. For CCN(CCO)c1cccc(C)c1, the outcome was “inactive”. In the case of NS(=O)(=O)c1ccc(Cl)c(S(N)(=O)=O)c1, the outcome is reported as “inactive”. With COCCOCCOCCOC the outcome was “inactive”. For CCC1Nc2cc(Cl)c(S(N)(=O)=O)cc2S(=O)(=O)N1 (stereo not given), the outcome was “inactive”. For CCCOCCOCCOCCO, the outcome was “inactive”. In the case of Nc1nc(=O)n([C@@H]2O[C@H](CO)[C@@H](O)[C@@H]2F)cc1I, the outcome is reported as “inactive”. In the case of CC(=O)Nc1ccc(C)cc1, the outcome is reported as “inactive”. In the case of O=C(O)C(=O)Nc1cccc(-c2nn[nH]n2)c1, the outcome is reported as “inactive”. In the case of CCCCCCCCCOCC1CO1 (stereo not given), the outcome is reported as “inactive”. With CCCCCCCCOC(C)=O the outcome was “inactive”. For CN[C@@H]1[C@H](O)[C@H](NC)[C@H]2O[C@@]3(O)C(=O)C[C@@H](C)O[C@H]3O[C@@H]2[C@H]1O, the outcome was “inactive”. With CCCCCCCCCCC the outcome was “inactive”. With CC(C)CCC(=O)CCC(C)C the outcome was “inactive”. For CC(C)SCc1ccco1, the outcome was “inactive”. For CCOC(=O)CC#N, the outcome was “inactive”. In the case of O=C1CC[C@H](C(=O)N2CCCCC2)N1, the outcome is reported as “inactive”. With Nc1ccc(S(=O)(=O)Nc2ccccn2)cc1 the outcome was “inactive”. For Nc1ccnc(=O)[nH]1, the outcome was “inactive”. For Cc1cc(C)cc([N+](=O)[O-])c1, the outcome was “inactive”. In the case of CC1(N)CCC(C(C)(C)N)CC1 (stereo not given), the outcome is reported as “inactive”. With CC(C)COC(=O)CCCCC(=O)OCC(C)C the outcome was “inactive”. With CC(C)(C)c1ccc(C=O)cc1 the outcome was “inactive”. Compound Nc1c(NC/C=C\COc2cc(CN3CCCCC3)ccn2)c(=O)c1=O has an activity change of -1% [at 18.9 µM]. With CCCCCCCC[Si](OCC)(OCC)OCC the outcome was “inactive”. With COc1ccc(N=Nc2cc(C)c(N=Nc3ccc(S(=O)(=O)O)cc3)cc2OC)cc1 the outcome was “inactive”. In the case of CC(=O)OC(C(=O)c1ccccc1)c1ccccc1 (stereo not given), the outcome is reported as “inactive”.
On the % scale 0 is the no-effect control and ±100 the full control effect.
